Source: the supplement of paper PMC10849652
Of roughly 7,900 targets only a part is listed; those with a hit were picked by preference. About 0.6% of all pairs of compound and target were hits. Values without a mark were called inactive.

Legend:
Assay in all cases: log2 fold change, soluble protein after heating vs DMSO (PISA); higher = thermal stabilisation; K562 cells, 10 uM, 30 min; active = over 0.2 and 3.5 SD of the protein, either way, in both replicates (recomputed)
[1] = compound: Cc1ccc(NC(=O)c2ccc(CN3CC[C@H](N(C)C)C3)c(C(F)(F)F)c2)cc1Nc1nccc(-c2cncnc2)n1 [bafetinib]
Procedure, shortened: (§1)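 K562 cells (2×10^6 cells/mL) were treated with 10 μM compound for 30 min, and aliquots were heated for 3 min over 48°C-58°C. Pooled aliquots were extracted in PBS with 0.5% NP-40 at 4°C, and the supernatant after 21,000xg for 90 min was measured by TMTpro 16plex LC-MS/MS with channel sums equalised. Reported thermal stability, relative to control samples and from duplicates, is a log2 fold change.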

[2] = compound: Cc1cccc(CC(=O)N2CCc3c2ccc(-c2cn(C)c4ncnc(N)c24)c3F)n1
Procedure, shortened: as §1

[3] = compound: Cc1cn(-c2cc(NC(=O)c3ccc(C)c(Nc4nccc(-c5cccnc5)n4)c3)cc(C(F)(F)F)c2)cn1 [nilotinib]
Procedure, shortened: as §1

[4] = compound: Cc1nc(Nc2n[nH]c3c2CN(C(=O)N[C@H](CN(C)C)c2ccccc2)C3(C)C)c2sccc2n1
Procedure, shortened: as §1

[5] = compound: Cc1nc(Nc2ncc(C(=O)Nc3c(C)cccc3Cl)s2)cc(N2CCN(CCO)CC2)n1 [dasatinib]
Procedure, shortened: as §1

[6] = compound: Cc1ncc(-c2ccnc(Nc3ccc(S(C)(=O)=O)cc3)n2)n1C(C)C
Procedure, shortened: as §1

[7] = compound: Cn1cc(-c2ccc3c(c2)CCN3C(=O)Cc2cccc(C(F)(F)F)c2)c2c(N)ncnc21
Procedure, shortened: as §1

[8] = compound: Cn1cc(-c2ccc3nnc(C(F)(F)c4ccc5ncccc5c4)n3n2)cn1
Procedure, shortened: as §1

[9] = compound: Cn1cncc1[C@@](N)(c1ccc(Cl)cc1)c1ccc2c(c1)c(-c1cccc(Cl)c1)cc(=O)n2C [tipifarnib]
Procedure, shortened: as §1

[10] = compound: FC(F)(F)c1ccc(/C=C/c2nc(COc3ccc(CCCCn4ccnn4)cc3)co2)cc1 [mubritinib]
Procedure, shortened: as §1

[11] = compound: NC(=O)Nc1cc(-c2cccc(F)c2)sc1C(=O)N[C@H]1CCCNC1
Procedure, shortened: as §1

[12] = compound: NC(=O)c1cnc(N[C@@H]2CCCC[C@@H]2N)nc1Nc1cccc(-n2nccn2)c1
Procedure, shortened: as §1

[13] = compound: NC1(c2ccc(-c3nc4ccn5c(=O)[nH]nc5c4cc3-c3ccccc3)cc2)CCC1
Procedure, shortened: as §1

[14] = compound: NCC(=O)Nc1ccc(-n2nc(C(F)(F)F)cc2-c2ccc3c(ccc4ccccc43)c2)cc1
Procedure, shortened: as §1

[15] = compound: Nc1ccccc1NC(=O)c1ccc(CNC(=O)OCc2cccnc2)cc1 [entinostat]
Procedure, shortened: as §1

[16] = compound: O=C(CCCCCCC(=O)Nc1ccccc1)NO [vorinostat]
Procedure, shortened: as §1

[17] = compound: O=C(CCCCCCNC(=O)c1cnc(N(c2ccccc2)c2ccccc2Cl)nc1)NO [citarinostat]
Procedure, shortened: as §1

[18] = compound: O=C(O)c1ccc2c(c1)nc(Nc1cccc(Cl)c1)c1ccncc12 [silmitasertib]
Procedure, shortened: as §1

[19] = compound: O=C1NC(=O)C(c2cnc3ccccn23)=C1c1cn2c3c(cc(F)cc13)CN(C(=O)N1CCCCC1)CC2
Procedure, shortened: as §1

[20] = compound: c1cc(OCCN2CCCCC2)cc(-c2n[nH]c3ccc(-c4nnc[nH]4)cc23)c1
Procedure, shortened: as §1

Sequence of UniProt Q96E09 (Q96E09 whole entry, looked up): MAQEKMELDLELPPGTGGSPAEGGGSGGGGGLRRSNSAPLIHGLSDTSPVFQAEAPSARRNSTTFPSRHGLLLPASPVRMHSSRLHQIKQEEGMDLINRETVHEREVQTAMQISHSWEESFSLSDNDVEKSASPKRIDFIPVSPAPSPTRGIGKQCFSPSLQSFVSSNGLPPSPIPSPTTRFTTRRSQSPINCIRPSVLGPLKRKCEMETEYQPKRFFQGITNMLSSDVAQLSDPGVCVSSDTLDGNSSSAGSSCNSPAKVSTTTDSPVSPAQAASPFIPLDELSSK
Sequence of UniProt Q7L014 (Q7L014 whole entry, looked up): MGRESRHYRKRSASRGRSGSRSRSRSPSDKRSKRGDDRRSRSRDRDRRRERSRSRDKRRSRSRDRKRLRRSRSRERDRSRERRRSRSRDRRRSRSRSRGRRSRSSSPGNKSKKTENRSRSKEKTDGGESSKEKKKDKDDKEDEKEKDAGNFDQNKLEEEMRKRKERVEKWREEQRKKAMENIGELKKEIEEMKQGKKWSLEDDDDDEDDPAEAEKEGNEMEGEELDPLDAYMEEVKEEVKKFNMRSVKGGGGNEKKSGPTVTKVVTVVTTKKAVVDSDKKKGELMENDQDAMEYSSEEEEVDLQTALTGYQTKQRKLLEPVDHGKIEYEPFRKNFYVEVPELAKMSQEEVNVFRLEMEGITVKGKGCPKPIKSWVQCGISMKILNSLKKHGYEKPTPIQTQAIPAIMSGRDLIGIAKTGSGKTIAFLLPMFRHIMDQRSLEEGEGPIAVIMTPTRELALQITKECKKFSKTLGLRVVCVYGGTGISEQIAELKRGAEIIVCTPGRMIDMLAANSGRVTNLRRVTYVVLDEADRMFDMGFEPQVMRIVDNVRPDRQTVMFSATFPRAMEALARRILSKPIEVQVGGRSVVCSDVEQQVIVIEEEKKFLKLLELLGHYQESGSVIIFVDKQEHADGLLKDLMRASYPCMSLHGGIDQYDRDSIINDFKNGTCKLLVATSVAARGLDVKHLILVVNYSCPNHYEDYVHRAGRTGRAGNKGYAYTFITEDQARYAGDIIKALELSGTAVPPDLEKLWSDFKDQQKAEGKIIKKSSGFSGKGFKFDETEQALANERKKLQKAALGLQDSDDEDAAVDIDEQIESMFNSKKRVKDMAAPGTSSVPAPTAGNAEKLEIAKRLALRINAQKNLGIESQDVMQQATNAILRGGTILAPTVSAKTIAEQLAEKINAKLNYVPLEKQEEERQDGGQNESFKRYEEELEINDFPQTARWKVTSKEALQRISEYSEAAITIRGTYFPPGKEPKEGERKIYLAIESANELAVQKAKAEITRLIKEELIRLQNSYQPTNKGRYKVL
Sequence of UniProt P35222 (P35222 whole entry, looked up): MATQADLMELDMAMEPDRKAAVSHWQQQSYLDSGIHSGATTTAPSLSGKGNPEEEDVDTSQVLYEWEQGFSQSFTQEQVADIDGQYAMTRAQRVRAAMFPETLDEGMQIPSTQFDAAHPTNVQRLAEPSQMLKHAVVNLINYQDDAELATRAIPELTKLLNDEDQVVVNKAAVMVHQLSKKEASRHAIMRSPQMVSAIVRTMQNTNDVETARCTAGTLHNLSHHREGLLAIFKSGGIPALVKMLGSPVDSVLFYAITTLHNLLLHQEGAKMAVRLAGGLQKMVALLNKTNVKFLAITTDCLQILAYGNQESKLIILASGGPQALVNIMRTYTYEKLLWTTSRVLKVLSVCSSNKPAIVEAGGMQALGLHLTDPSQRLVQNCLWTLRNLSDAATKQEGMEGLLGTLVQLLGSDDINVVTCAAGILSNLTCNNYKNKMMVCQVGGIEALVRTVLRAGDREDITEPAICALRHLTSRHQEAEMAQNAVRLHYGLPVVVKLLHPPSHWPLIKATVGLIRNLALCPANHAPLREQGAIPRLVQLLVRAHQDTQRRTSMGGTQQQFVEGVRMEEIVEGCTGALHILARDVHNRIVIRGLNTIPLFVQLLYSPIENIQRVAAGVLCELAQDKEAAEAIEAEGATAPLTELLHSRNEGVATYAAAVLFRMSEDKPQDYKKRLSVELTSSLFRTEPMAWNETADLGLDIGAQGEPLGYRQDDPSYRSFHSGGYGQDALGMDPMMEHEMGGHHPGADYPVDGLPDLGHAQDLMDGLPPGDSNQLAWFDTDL
Sequence of UniProt P50402 (P50402 whole entry, looked up): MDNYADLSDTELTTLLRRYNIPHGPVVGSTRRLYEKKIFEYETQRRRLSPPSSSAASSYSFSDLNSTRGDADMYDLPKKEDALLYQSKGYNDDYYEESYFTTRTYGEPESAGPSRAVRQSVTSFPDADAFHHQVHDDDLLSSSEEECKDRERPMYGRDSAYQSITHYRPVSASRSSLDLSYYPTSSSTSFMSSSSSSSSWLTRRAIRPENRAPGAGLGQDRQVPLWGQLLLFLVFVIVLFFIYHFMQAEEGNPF
Sequence of UniProt O76075 (O76075 whole entry, looked up): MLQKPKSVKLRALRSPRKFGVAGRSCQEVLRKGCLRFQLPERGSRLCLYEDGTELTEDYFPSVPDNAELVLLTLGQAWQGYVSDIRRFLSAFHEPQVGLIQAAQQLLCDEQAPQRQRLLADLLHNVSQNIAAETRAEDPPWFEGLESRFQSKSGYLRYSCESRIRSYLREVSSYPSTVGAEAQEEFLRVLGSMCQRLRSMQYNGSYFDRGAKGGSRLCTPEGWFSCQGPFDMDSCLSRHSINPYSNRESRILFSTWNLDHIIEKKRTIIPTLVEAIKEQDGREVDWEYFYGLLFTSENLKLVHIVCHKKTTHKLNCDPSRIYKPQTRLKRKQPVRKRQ
Sequence of UniProt P98082 (P98082 whole entry, looked up): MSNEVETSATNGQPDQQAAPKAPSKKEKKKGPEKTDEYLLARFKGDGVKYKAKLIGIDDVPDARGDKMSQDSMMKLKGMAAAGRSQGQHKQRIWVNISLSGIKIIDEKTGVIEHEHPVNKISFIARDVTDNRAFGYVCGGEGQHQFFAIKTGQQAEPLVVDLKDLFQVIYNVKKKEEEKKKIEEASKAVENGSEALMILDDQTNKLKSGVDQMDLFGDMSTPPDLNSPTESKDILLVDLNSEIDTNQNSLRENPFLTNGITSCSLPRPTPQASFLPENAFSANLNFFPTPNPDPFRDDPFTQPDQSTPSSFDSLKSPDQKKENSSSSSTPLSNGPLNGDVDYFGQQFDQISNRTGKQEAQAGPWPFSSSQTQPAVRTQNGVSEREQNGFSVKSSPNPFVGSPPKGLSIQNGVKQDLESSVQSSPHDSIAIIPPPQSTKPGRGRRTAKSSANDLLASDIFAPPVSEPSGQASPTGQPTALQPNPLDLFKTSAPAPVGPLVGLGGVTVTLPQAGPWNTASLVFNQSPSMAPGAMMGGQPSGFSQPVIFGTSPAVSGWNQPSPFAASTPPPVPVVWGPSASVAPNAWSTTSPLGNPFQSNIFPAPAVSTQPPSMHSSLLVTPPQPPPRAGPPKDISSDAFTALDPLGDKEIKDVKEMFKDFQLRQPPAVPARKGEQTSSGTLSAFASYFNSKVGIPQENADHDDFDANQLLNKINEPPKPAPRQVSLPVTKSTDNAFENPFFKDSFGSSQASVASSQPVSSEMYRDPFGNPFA
Sequence of UniProt P98173 (P98173 whole entry, looked up): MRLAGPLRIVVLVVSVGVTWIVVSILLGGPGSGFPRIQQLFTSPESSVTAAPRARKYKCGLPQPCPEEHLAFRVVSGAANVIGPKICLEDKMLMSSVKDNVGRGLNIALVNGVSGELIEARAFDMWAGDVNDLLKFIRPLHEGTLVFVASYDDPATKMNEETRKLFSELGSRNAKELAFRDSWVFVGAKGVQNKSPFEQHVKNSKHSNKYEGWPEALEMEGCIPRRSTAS
Sequence of UniProt Q5NDL2 (Q5NDL2 whole entry, looked up): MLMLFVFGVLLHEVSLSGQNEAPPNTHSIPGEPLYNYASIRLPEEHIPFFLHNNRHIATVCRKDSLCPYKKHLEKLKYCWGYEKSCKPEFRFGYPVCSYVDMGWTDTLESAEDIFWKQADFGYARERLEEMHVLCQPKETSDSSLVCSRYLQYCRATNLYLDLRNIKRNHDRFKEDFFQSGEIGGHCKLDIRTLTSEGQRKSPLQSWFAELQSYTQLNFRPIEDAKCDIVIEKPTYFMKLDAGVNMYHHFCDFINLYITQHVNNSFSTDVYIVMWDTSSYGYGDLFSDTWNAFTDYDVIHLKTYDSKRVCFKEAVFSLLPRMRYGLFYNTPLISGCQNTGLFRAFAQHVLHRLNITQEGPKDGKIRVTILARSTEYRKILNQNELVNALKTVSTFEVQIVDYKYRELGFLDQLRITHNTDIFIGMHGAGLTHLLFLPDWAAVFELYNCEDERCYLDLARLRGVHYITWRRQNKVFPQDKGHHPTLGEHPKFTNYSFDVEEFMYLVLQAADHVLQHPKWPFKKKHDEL
Sequence of UniProt P09668 (P09668 whole entry, looked up): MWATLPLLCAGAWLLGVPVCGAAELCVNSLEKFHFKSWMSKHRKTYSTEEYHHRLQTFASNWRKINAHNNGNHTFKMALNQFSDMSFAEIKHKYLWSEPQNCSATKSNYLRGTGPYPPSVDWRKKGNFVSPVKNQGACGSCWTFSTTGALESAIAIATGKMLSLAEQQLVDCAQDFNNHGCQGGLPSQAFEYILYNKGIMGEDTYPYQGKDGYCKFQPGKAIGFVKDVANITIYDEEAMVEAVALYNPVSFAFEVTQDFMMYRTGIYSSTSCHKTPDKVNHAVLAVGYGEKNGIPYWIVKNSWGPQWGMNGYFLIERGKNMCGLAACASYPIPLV
Sequence of UniProt Q9GZT9 (Q9GZT9 whole entry, looked up): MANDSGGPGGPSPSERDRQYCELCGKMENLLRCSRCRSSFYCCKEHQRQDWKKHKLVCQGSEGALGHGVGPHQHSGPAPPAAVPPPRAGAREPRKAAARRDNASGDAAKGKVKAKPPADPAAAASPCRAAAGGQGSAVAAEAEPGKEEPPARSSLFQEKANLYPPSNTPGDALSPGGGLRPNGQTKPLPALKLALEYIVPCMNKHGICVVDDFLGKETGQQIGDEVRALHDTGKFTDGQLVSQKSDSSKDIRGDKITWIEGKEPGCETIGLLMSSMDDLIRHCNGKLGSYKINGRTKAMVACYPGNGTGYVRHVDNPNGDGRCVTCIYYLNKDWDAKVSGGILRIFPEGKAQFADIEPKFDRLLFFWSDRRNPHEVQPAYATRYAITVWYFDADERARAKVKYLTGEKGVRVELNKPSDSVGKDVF

Target | log2 fold change [1] | log2 fold change [2] | log2 fold change [3] | log2 fold change [4] | log2 fold change [5] | log2 fold change [6] | log2 fold change [7] | log2 fold change [8] | log2 fold change [9] | log2 fold change [10] | log2 fold change [11] | log2 fold change [12] | log2 fold change [13] | log2 fold change [14] | log2 fold change [15] | log2 fold change [16] | log2 fold change [17] | log2 fold change [18] | log2 fold change [19] | log2 fold change [20]
CTNNB1 (UniProt P35222) | 0.026 | 0.057 | -0.056 | 0.205 | -0.149 | 0.858 (active) | -0.004 | -0.021 | -0.115 | 0.076 | -0.14 | -0.06 | -0.18 | -0.2 | -0.078 | -0.001 | 0.093 | 0.03 | 1.3 (active) | -0.107
DHCR7 (UniProt Q9UBM7) | 0.428 (active) | -0.005 | -0.282 | -0.005 | -0.109 | 0.05 | 0.257 | -0.016 | -0.167 | 0.166 | 0.08 | 0.014 | 0.239 | -0.134 | 0.082 | 0.03 | -0.023 | -0.084 | -0.04 | -0.026
DDX46 (UniProt Q7L014) | 0.196 | 0.094 | 0.271 | -1.44 (active) | -0.084 | 0.1 | 0.104 | 0.102 | -0.113 | 0.604 (active) | -0.185 | -0.087 | -0.178 | -0.197 | 0.095 | 0 | 0.103 | 0.018 | -0.243 | 0.084
FAM3A (UniProt P98173) | -0.027 | 0.023 | 0.007 | -0.044 | 0.036 | -0.001 | 0.031 | -0.03 | 0.042 | 0 | 0.022 | -0.028 | -0.21 (active) | 0.006 | -0.097 | -0.01 | 0 | -0.015 | 0.034 | -0.028
CTSH (UniProt P09668) | -0.071 | -0.034 | 0.166 | 0.03 | 0.084 | -0.041 | 0.055 | 0.056 | 0.09 | -0.063 | 0.012 | 0.029 | 0.032 | 0.04 | -0.002 | -0.01 | -0.02 | 0.005 | 0.022 | 0.197
FAM122A (UniProt Q96E09) | -0.096 | -0.185 | 0.027 | -0.184 | -0.054 | 0.059 | 0.024 | 0.037 | -0.059 | 0.009 | -0.031 | 0.076 | -0.048 | 0.023 | 0.143 | 0.025 | -0.009 | 0.005 | -0.052 | 0.062
EPHX2 (UniProt P34913) | 0.131 | -0.097 | 0.152 | -0.029 | -0.041 | 0.073 | 0.051 | 0.016 | 0.065 | 0.11 | -0.148 | -0.05 | -0.016 | -0.015 | 0.045 | 0.113 | 0.025 | 0.003 | -0.025 | -0.037
ECPAS (UniProt Q5VYK3) | 0.031 | 0.105 | -0.067 | -0.038 | -0.255 (active) | 0.077 | -0.011 | -0.043 | -0.202 | 0.021 | -0.009 | -0.024 | -0.169 | -0.035 | 0.073 | 0.077 | 0.08 | 0.071 | -0.038 | -0.032
EMD (UniProt P50402) | -0.167 | -0.081 | 0.074 | -0.071 | -0.017 | -0.045 | -0.005 | -0.098 | 0.087 | 0.031 | -0.012 | -0.064 | -0.068 | -0.041 | -0.031 | -0.017 | -0.076 | 0.054 | -0.084 | -0.141
DFFB (UniProt O76075) | 0.042 | -0.032 | -0.047 | -0.156 | -0.057 | 0.056 | -0.053 | 0.002 | -0.072 | 0.019 | 0.028 | -0.064 | -0.037 | 0.069 | 0 | 0.016 | 0.057 | 0.087 | 0.048 | -0.08
DLD (UniProt P09622) | -0.028 | -0.042 | 0.034 | -0.018 | -0.025 | -0.066 | -0.04 | 0.015 | -0.008 | -0.429 (active) | 0.003 | 0.007 | -0.088 | 0.033 | -0.013 | -0.02 | 0.011 | -0.042 | -0.004 | -0.093
DUS3L (UniProt Q96G46) | -0.041 | -0.02 | -0.073 | -0.059 | -0.005 | 0.021 | -0.064 | -0.017 | 0.053 | -0.115 | 0.113 | -0.012 | 0.194 | 0.003 | 0.003 | 0.093 | 0.058 | 0.112 | -0.176 | -0.029
FAAP100 (UniProt Q0VG06) | 0.201 | 0.043 | -0.032 | -0.005 | 0.035 | -0.039 | -0.005 | 0.101 | 0.1 | 0 | 0.009 | 0.039 | -0.076 | -0.031 | -0.05 | 0.048 | -0.012 | -0.051 | 0.197 | -0.053
EGLN1 (UniProt Q9GZT9) | -0.031 | -0.018 | 0.066 | -0.026 | -0.073 | -0.036 | -0.01 | 0.017 | 0.016 | -0.116 | 0.095 | -0.016 | -0.043 | -0.029 | -0.009 | 0.021 | 0.034 | 0.024 | 0.014 | -0.178
EOGT (UniProt Q5NDL2) | -0.009 | -0.025 | -0.044 | 0.055 | -0.052 | -0.005 | -0.082 | -0.038 | 0.029 | -0.021 | -0.008 | -0.063 | -0.045 | -0.011 | 0.031 | -0.092 | -0.016 | 0.038 | 0.009 | -0.063
DAB2 (UniProt P98082) | -0.041 | 0.085 | -0.152 | 0.002 | -0.178 | -0.098 | 0.01 | -0.007 | -0.042 | -0.024 | -0.006 | -0.033 | -0.124 | 0.016 | -0.026 | -0.066 | 0.037 | 0.102 | 0.001 | -0.041
